For some assays here: Results with a measured potency or affinity are listed apart.
Key:
Parameters in all cases: scale not given: direction of the effect not stated beside the values
[1] = molecular target: Protein translocase subunit SecA (Escherichia coli (strain K12)) (UniProt P10408); test: Assay to Identify E. coli SecA ATPase Inhibitors; format: functional; conditions: 30 µM
[2] = molecular target: T1, Ubiquitin-activating enzyme e1, putative (Leishmania donovani (strain BPK282A1)) (UniProt E9BSI1); test: Leishmania donovani Ubiquitin Activating Enzyme (LdE1); format: functional; conditions: 30 µM
T1 sequence (whole entry): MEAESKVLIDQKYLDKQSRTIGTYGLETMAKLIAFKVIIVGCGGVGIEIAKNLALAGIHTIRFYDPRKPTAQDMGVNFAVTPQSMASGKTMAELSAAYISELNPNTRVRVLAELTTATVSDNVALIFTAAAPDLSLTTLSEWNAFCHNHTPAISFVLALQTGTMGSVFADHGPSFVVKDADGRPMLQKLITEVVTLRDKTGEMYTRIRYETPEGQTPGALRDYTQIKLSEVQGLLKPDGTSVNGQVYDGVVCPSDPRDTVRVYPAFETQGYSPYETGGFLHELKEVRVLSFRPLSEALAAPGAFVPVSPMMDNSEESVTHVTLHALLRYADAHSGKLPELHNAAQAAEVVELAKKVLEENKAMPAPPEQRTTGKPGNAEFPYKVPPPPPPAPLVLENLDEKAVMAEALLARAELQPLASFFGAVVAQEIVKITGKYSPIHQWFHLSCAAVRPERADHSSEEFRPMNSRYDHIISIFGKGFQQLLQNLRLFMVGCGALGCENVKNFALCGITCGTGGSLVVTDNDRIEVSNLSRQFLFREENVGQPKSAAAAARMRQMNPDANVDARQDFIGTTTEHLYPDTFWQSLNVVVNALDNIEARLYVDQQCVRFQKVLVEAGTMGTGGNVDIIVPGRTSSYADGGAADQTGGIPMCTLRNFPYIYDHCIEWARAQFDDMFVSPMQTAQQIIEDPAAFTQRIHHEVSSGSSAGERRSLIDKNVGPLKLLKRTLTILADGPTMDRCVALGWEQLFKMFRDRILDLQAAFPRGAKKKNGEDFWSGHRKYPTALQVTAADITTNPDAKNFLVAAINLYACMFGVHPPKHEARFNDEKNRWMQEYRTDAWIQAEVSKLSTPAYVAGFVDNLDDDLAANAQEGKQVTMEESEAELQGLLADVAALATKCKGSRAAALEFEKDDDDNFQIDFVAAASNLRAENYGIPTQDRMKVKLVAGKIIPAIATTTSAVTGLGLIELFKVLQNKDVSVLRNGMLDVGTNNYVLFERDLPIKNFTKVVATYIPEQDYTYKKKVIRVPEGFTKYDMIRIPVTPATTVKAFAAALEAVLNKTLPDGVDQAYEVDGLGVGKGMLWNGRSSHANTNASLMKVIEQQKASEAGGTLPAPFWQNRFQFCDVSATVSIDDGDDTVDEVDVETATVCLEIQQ

[3] = molecular target: AMP-activated protein kinase, AMPK (Homo sapiens) (UniProt P54646+O43741+P54619+Q9UGJ0+Q9Y478+Q13131+Q9UGI9); test: AMP-dependent Kinase enzyme assay. An in vitro enzyme assay that detects ADP turnover that is directly proportional to AMPK activity. This uses naive AMPK that is activated during the assay with MK-8722; format: functional; conditions: 30 µM
[4] = molecular target: Sialic acid-binding Ig-like lectin 9 (Homo sapiens) (UniProt Q9Y336); test: Hs-Siglec9 ALPHAscreen SOP 20170721; conditions: 10 µM
Trypanosoma cruzi = test: Trypanosoma cruzi phosphomannomutase and mannose-1-phosphate guanylyltransferase assay; format: functional; conditions: 10 µM
[5] = molecular target: T2, Arginase-2, mitochondrial (Homo sapiens) (UniProt P78540); test: in vitro enzyme assay to detect the production of urea directly proportional to the activity of Arginase II; format: functional; conditions: 33.3 µM; note: in the data most compounds retested in dose-response had high values
T2 sequence (whole entry): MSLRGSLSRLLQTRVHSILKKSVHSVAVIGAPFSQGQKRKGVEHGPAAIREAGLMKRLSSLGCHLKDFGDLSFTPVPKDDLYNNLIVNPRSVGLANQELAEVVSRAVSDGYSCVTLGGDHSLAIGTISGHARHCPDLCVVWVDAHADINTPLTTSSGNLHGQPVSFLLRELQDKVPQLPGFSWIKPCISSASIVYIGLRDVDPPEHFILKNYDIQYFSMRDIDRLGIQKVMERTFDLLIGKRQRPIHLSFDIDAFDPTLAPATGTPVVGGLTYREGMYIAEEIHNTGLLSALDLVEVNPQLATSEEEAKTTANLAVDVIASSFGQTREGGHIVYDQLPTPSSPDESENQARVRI

[6] = molecular target: T3, Proteasome subunit beta (Trypanosoma cruzi) (UniProt O96673); test: Trypanosoma cruzi proteasome chymotrypsin-like activity (TcProtChymo) assay.; note: in the data most compounds retested in dose-response had high values; format: functional; conditions: 9.37 µM
T3 sequence (whole entry): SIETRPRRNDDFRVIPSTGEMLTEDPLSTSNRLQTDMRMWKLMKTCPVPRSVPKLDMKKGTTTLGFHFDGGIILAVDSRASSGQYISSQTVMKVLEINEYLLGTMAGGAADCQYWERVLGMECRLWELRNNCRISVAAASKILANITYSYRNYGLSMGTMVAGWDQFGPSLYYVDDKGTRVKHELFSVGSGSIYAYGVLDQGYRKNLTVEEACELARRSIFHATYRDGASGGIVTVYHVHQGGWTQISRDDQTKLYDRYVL

Homo sapiens = organism: Homo sapiens; test: To identify inhibition of the IFN signalling (Jak-Stat) pathway via expression of an eGFP reporter gene under the control of an IFN-stimulated response element (ISRE) containing MxA promoter.; format: functional; conditions: 30 µM
[7] = molecular target: T4, Tyrosyl-tRNA synthetase, putative (Trypanosoma cruzi (strain CL Brener)) (UniProt Q4DSP6); test: Trypanosoma cruzi tyrosyl tRNA synthetase (TcYRS) _High Tyrosine SOP; format: functional; conditions: 30 µM; note: in the data most compounds retested in dose-response had high values
T4 sequence (whole entry): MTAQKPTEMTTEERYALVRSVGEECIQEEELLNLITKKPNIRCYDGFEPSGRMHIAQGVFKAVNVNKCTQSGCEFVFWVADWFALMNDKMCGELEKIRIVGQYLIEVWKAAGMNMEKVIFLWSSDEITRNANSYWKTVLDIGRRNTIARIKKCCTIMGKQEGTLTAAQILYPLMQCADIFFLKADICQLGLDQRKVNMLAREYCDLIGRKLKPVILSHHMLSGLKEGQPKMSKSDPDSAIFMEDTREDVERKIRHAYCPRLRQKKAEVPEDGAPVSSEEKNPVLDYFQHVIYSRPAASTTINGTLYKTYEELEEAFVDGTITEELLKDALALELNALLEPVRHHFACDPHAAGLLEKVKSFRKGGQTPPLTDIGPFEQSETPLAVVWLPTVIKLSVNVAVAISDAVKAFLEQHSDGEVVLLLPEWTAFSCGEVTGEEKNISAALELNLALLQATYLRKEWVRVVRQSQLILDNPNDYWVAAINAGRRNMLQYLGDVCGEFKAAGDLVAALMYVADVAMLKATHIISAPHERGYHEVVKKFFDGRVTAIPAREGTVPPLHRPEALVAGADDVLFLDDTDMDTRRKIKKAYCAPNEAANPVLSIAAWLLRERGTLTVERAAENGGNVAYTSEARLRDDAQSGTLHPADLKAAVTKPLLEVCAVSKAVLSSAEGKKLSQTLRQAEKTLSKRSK

[8] = molecular target: T4, Tyrosyl-tRNA synthetase, putative (Trypanosoma cruzi (strain CL Brener)); test: Trypanosoma cruzi tyrosyl tRNA synthetase (TcYRS) SOP; format: functional; conditions: 30 µM
[9] = molecular target: Chromo domain-containing protein 1 (Saccharomyces cerevisiae (strain ATCC 204508 / S288c) (Baker's yeast)) (UniProt P32657); test: ScCHD-1 Enzyme Inhibition Assay; format: functional; conditions: 30 µM; note: in the data most compounds retested in dose-response had high values
Chain of Chromo domain-containing protein 1 (Saccharomyces cerevisiae (strain ATCC 204508 / S288c) (Baker's yeast)) (P32657 whole entry, the tested form may be a part): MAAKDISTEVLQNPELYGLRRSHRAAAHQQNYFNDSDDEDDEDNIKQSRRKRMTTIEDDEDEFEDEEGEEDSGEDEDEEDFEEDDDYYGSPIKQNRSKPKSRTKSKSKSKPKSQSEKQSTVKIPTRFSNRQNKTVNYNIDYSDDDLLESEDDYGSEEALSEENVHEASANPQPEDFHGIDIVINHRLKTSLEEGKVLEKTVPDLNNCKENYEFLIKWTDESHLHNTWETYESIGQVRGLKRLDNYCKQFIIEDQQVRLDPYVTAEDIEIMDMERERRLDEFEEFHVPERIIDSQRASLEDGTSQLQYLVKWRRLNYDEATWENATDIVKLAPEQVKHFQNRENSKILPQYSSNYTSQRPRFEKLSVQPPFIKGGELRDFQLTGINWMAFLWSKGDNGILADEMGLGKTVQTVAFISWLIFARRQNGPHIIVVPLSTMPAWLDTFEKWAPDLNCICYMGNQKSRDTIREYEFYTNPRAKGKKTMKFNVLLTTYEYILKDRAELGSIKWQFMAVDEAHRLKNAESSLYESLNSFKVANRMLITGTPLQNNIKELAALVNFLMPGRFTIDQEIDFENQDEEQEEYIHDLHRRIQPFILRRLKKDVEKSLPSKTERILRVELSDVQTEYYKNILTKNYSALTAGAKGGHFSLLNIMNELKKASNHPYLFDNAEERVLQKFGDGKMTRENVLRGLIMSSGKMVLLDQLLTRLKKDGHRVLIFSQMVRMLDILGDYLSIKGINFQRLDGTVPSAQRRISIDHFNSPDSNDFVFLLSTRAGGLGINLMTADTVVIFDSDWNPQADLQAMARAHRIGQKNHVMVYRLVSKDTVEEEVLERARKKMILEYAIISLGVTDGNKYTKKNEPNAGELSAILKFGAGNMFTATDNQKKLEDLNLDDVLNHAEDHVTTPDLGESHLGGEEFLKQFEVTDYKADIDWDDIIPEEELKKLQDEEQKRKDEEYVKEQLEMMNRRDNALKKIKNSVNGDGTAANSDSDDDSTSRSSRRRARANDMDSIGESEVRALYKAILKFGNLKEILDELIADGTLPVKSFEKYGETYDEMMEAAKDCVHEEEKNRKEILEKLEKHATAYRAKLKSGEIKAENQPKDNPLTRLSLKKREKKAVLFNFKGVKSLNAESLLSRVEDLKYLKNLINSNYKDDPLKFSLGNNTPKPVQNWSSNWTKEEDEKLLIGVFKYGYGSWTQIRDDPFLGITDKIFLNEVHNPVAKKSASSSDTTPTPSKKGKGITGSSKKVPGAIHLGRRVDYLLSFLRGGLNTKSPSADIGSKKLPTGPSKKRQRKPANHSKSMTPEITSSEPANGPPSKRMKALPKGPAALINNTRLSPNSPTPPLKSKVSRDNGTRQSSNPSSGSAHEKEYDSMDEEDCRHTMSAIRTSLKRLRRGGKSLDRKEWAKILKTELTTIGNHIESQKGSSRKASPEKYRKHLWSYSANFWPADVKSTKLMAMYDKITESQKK

Chain of Sialic acid-binding Ig-like lectin 9 (Homo sapiens) (Q9Y336 whole entry): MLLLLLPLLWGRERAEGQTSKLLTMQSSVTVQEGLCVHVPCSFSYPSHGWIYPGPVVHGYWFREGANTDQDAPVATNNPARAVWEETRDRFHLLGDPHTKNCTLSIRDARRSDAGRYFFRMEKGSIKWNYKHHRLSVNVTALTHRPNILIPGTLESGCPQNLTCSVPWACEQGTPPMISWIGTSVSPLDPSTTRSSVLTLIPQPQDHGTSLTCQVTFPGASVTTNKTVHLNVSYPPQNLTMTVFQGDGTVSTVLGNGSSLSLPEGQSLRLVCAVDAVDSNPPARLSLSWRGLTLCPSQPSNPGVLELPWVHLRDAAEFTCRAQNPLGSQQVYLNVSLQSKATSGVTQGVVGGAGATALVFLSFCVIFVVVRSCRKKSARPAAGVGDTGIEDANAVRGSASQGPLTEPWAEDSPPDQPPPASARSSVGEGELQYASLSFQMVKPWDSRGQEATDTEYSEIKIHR
Chain of Protein translocase subunit SecA (Escherichia coli (strain K12)) (P10408 whole entry): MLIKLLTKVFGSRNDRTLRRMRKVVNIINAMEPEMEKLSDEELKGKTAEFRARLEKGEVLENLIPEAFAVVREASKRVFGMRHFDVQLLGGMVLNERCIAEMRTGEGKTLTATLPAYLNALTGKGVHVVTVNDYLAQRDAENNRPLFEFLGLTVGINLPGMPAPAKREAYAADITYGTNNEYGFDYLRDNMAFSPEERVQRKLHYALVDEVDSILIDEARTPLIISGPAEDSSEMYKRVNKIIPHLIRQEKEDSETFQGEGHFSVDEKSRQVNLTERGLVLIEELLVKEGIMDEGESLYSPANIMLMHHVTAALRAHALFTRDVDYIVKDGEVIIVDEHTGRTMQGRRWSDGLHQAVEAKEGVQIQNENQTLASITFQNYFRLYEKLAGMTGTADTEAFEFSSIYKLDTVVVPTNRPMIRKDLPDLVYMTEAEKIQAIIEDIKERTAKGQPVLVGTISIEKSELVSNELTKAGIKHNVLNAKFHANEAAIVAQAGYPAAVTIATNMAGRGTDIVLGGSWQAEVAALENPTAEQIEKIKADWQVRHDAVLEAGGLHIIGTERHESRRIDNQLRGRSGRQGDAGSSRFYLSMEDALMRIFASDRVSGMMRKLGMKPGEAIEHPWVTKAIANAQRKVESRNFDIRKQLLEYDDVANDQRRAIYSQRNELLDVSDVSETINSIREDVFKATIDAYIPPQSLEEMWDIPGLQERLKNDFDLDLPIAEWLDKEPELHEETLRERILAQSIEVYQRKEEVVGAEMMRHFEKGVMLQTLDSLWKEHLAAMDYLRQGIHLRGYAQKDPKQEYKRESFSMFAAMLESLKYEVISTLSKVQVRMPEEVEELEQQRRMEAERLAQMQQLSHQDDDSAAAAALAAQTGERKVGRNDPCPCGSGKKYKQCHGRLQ

| Compound | Percent Effect [1] [%] | Percent Effect [2] [%] | Percent Effect [3] [%] | Percent Effect [4] [%] | Percent Effect (Trypanosoma cruzi) [%] | Percent Effect [5] [%] | Percent Effect [6] [%] | Percent Effect (Homo sapiens) [%] | Percent Effect [7] [%] | Percent Effect [8] [%] | Percent Effect [9] [%] |
| --- | --- | --- | --- | --- | --- | --- | --- | --- | --- | --- | --- |
| Cn1cc(CCNC(=O)NCc2nnc3n2CCC3)cn1 | -2.08 | 15.2 | -4.15 | 10.9 | -1.6 | 2.28 | -0.573 | 4.78 | 1.48 | 16.5 | -6.44 |
| Cc1csc(N2CCN(C(=O)CCn3cncn3)CC2)n1 | -2.99 | 17.7 | -7.64 | 11.1 | 0.472 | 4.18 | 6.31 | -0.236 | 8.37 | 21.5 | -6.07 |
| Cc1noc([C@H]2C[C@@H]3CCN(C(=O)N(C)C)C[C@H]3O2)n1 | -0.638 | -2.7 | 6.92 | 9.3 | -2.25 | 0.319 | 15.5 | -7.89 | -1.08 | 2.56 | 0.431 |
| CCN(C(c1cccnc1)c1ccc2c(c1)CCO2)S(C)(=O)=O (stereo unspecified) | -3.35 | 5.48 | -1.35 | 6.82 | 6.75 | -6.79 | 3.17 | 4.95 | 1.04 | 8.64 | -2.4 |
| COCC1CC2(CCN(C(=O)c3occc3C)CC2)CO1 (stereo unspecified) | -0.186 | 2.6 | 22.5 | 0.84 | -6.61 | 4.52 | 3.65 | 5.99 | -2.12 | -1.28 | -1.99 |
| CC(C)[C@H](NC(=O)NC1CCS(=O)(=O)C1)C(=O)NCc1cccnc1 (stereo partly specified) | 1.49 | -1.33 | 5.47 | 2.33 | -4.52 | -5.46 | 7.95 | -6.4 | 0 | 5.13 | 1.13 |
| Cc1cccc(OCCC(=O)N2CCN(S(=O)(=O)N(C)C)CC2)c1C | 1.47 | 22.8 | -5.81 | -9.44 | 0.661 | -3.42 | 8.93 | 39.5 | 4.43 | 16.5 | -13.5 |
| CC(=O)Nc1nc(C(=O)NC(C)c2ccc3c(c2)OCCO3)cs1 (stereo unspecified) | -5.25 | 18.2 | 6.51 | -11.3 | 5 | -4 | 8.97 | 14.6 | 3.81 | 21.2 | -21.9 |
| COc1ccc(CN2CCc3ncnc(OC(C)C)c3CC2)cc1 | 2.24 | 10.7 | 7.06 | -5.75 | -6.37 | -53.9 | 16.2 | 19 | -14.6 | 0 | -4.41 |
| CC(c1nc(C2CC2)no1)N1CCN(CCOCC(F)(F)F)CC1 (stereo unspecified) | -1.74 | -2.7 | -7.35 | 10.2 | 1.95 | -0.185 | 1.08 | 21 | 2.97 | 11 | 1.39 |
| COc1ccc2c(c1)CCN(CCC(=O)O)CC2 | 0.2 | 16.2 | -5.1 | 15.3 | 1.74 | 1.91 | 13.6 | 6.58 | 5.82 | 17.1 | -1.92 |
| Cc1cccc(-n2ncc(C(=O)N3CCn4c(C)nnc4C3)c2C)c1 | -5.28 | 13.2 | 0.162 | -0.191 | -4.58 | 1.8 | 5.16 | 12.8 | -0.493 | 3.7 | -0.99 |
| Cc1cnnn1Cc1ncn2c1CN(Cc1cccs1)CCC2 | -5.14 | 2.7 | -2.96 | -6.54 | -5.18 | -0.955 | 15.3 | 14.8 | 2.16 | 5.13 | -3.69 |
| OC1CCN(Cc2cc3c(cc2Br)OCCO3)CC1 | -3.08 | 4.17 | 1.37 | -5.64 | -7.68 | 4.42 | 0.526 | -3.8 | 1.05 | 2.56 | -1.21 |
| CCN(CC)c1ccc(-c2nc(-c3cccc(OC)c3OC)no2)cn1 | -3.58 | 8 | -0.0158 | 12.2 | 6.52 | 17.2 | 0.349 | 10.7 | 1.64 | -8.64 | -2.98 |
| CC(C)(C)CC(=O)N1CC[C@@H]2[C@H](CC1)N(S(C)(=O)=O)CCS2(=O)=O | -2.22 | 16.2 | -9.04 | 3.69 | 5.27 | 15 | 9.89 | 8.9 | 8.91 | 20.7 | -8.05 |

Reference: ChEMBL document CHEMBL3988442, “University of Dundee, Small-Polar-MMV Screening Library” (2021)
